# Records with an inconclusive call do not appear. Where a call stands in place of a potency, no number is given. A number with no mark means an inactive call. Activity calls are given as the source filed them. Calls come from the whole dose curve; as a rule, active = well fitted curve in the direction sought with a large enough effect; inconclusive = small, poorly fitted or top-dose-only effect, or another doubt; inactive = no such curve, though single readings can be large; an effect the other way counts as inactive or inconclusive.
# Assays:
# [1] = system: Zika virus NS2B-NS3 protease (linked construct); assay: Primary screen NINDS Rhodamine qHTS for Zika virus inhibitors (AID 1347160); conditions: purified NS2B-NS3 protease, Rhodamine110 substrate fluorescence; series mostly up to 57.1 µM; note: nearly all actives have a fitted effect of over 55% in size
# Method in brief: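 Rhodamine110-peptide cleavage (1.5 µM substrate) by 25 nM linked NS2B-NS3 enzyme at pH 8.0 (Tris, Tween 20), after 15 min RT preincubation with compounds; 15-min fluorescence change normalized to controls and Hill-fitted.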
# [2] = target: Lysine-specific demethylase 5B (Homo sapiens) (UniProt Q9UGL1); assay: Optimization screen for KDM5B Histone Demethylases FDH coupled qHTS against the LOPAC library (AID 1347166); conditions: KDM5B demethylation, FDH-coupled NADH fluorescence (FDH is formaldehyde dehydrogenase); series mostly up to 57.5 µM
# Chain of Lysine-specific demethylase 5B (Homo sapiens) (Q9UGL1 whole entry, looked up): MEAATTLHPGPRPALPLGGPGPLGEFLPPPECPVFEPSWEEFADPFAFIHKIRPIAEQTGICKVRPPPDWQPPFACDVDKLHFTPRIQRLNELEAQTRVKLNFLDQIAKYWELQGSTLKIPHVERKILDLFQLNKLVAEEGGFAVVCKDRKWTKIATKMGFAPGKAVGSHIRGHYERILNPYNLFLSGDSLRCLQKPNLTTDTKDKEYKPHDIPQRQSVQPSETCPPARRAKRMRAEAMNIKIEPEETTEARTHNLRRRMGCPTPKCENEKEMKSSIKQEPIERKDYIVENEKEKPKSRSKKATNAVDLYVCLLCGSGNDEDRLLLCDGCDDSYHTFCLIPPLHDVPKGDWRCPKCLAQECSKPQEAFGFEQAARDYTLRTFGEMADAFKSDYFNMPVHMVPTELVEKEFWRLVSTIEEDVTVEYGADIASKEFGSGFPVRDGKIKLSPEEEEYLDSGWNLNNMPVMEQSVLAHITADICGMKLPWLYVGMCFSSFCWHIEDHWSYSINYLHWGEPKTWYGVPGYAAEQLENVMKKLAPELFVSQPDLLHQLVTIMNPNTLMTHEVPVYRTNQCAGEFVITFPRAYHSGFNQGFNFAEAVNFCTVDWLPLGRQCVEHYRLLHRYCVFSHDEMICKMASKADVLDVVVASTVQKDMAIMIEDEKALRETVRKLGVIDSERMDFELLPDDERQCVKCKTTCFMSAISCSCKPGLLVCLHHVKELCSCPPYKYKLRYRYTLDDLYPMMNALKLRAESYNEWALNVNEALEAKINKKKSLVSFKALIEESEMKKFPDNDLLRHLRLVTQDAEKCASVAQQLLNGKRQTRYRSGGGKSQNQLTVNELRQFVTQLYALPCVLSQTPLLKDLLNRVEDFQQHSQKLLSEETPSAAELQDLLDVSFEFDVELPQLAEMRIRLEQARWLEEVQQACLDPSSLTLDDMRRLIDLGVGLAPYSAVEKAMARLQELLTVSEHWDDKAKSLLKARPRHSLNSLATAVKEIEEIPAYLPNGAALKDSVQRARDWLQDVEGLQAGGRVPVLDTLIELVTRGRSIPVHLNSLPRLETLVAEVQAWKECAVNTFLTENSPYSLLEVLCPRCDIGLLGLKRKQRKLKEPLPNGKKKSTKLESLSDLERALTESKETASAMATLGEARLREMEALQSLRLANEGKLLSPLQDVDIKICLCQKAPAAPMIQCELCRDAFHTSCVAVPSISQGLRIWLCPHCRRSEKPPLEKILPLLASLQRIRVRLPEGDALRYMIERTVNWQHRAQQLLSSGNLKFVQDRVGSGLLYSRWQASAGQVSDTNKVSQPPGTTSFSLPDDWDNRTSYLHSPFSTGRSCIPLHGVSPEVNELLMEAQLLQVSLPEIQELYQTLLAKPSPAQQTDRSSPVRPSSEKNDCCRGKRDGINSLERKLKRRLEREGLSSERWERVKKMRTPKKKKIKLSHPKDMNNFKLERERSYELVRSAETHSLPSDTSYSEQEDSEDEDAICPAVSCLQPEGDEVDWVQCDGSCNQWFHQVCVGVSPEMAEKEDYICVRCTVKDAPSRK
# Method in brief: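 KDM5BDeltaAP (200nM final) in 50mM HEPES pH 7.5, 0.01% Tween-20 was preincubated with compound for 10 min at room temperature. A substrate mix of 12.5uM H3K4Me3, 25uM a-ketoglutarate, ascorbate, Fe2+, NAD+ and formaldehyde dehydrogenase was then added. NADH fluorescence (340/450 nm) was read initially and after 30 min.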
# [3] = Confirmatory screen NINDS Rhodamine qHTS for Zika virus inhibitors (AID 1347161); conditions: purified enzyme assay, Rhodamine110 substrate fluorescence, 15 min; note: potency is the fitted concentration of half-maximal effect; nearly all actives have a fitted effect of over 60% in size
# Method in brief: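 Single-chain NS2B-NS3 protease, 25 nM, pH 8.0; compounds preincubated 15 min. Activity: Rhodamine110 release from 1.5 microM substrate over 15 min, room temperature, data fitted to 4-parameter Hill.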
# [4] = Tertiary RLuc qRT-PCR qHTS assay for Zika virus inhibitors (AID 1347169); conditions: infected Vero cells, reporter luminescence, 48-72 h; series mostly up to 45.9 µM; note: nearly all actives have a fitted effect of over 55% in size; note: potency is the fitted concentration of half-maximal effect; for activity change, negative = inhibition: top concentration of the series differs between compounds
# Method in brief: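 Inhibition of ZIKV-RLuc replication in Vero cells, read as Renilla luminescence 1-1.5 hrs after live-cell substrate addition, following 48-72 hrs infection at MOI 1-2 in presence of compound.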
# [5] = system: Zika virus NS2B-NS3 protease (linked); assay: 384 well plate NINDS AMC confirmatory qHTS for Zika virus inhibitors (AID 1347163); conditions: Recombinant NS2B-NS3 protease, Ac-VKTGKR-AMC fluorescence; series mostly up to 1 mM; note: nearly all actives have a fitted effect of over 50% in size; note: potency is the fitted concentration of half-maximal effect;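 for activity change, negative = inhibition: linked protease at 5 30 or 60 nM final depending on run; fluorescence of AMC released from Ac-VKTGKR-AMC peptide cleaved by the protease; top concentration of the series differs between compounds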
# Method in brief: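 Enzyme (5, 30 or 60 nM final) first met test compounds for ~15 min. The AMC-tagged peptide Ac-VKTGKR-AMC followed at 30 microM. Fluorescence was then recorded at 25 min and scaled against no-enzyme and no-inhibitor wells.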
# [6] = system: Zika virus NS2B-NS3 protease (linked construct); assay: 384 well plate NINDS Rhodamine confirmatory qHTS for Zika virus inhibitors (AID 1347164); conditions: rhodamine-110 peptide substrate fluorescence; note: potency is the fitted concentration of half-maximal effect; nearly all actives have a fitted effect of over 65% in size
# Method in brief: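 Cleavage of Ac-LKRR-Rhodamine 110 (10 microM final) by linked protease (final 5, 30 or 60 nM) was followed as fluorescence at 485/538 nm after 25 min, room temperature, dark. Compounds preincubated ~15 min.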
# [7] = Vero cells viability qHTS for Zika virus inhibitors (AID 1347167); conditions: cytotoxicity counter-screen (Zika); series mostly up to 45.9 µM; note: potency is the fitted concentration of half-maximal effect
# Method in brief: (§1)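 qHTS titration; 24-48 h compound exposure, 37 degrees C/5% CO2; DMEM, 4% FBS; CellTiter Glo ATP luminescence.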
# [8] = HepG2 cells viability qHTS for Zika virus inhibitors (AID 1347168); conditions: Zika counter-screen; series mostly up to 45.9 µM
# Method in brief: as §1
# [9] = OV-KATE Cancer Cell Toxicity qHTS against the NCATS CANVASS Library (AID 1347345); conditions: OV-KATE cells viability, CellTiter-Glo luminescence, 72 h; series mostly up to 76 µM
# Method in brief: (§2)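 Toxicity is measured over 72 h of compound exposure at 37 degrees C under 5% CO2. Each well holds 1000 cells, pre-incubated for 4 hours before dosing across an 11-point range. CellTiter-Glo luminescence gives viability.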
# [10] = HPAF-II Cancer Cell Toxicity qHTS against the NCATS CANVASS Library (AID 1347346); conditions: HPAF-II viability, CellTiter-Glo ATP luminescence, 72 h; series mostly up to 76 µM; note: nearly all actives have a fitted effect of over 55% in size
# Method in brief: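 1000 HPAF-II cells/well; 4 h pre-incubation; 11-pnt compound titration; 72 h, 37 degrees C/5% CO2; CellTiter-Glo, 15 min RT; luminescence read.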
# [11] = UWB1.289 Cancer Cell Toxicity qHTS against the NCATS CANVASS Library (AID 1347347); conditions: UWB1.289 viability, CellTiter-Glo luminescence, 72 h; series mostly up to 76 µM; note: nearly all actives have a fitted effect of over 60% in size
# Method in brief: as §2
# [12] = OV-SAHO Cancer Cell Toxicity qHTS against the NCATS CANVASS Library (AID 1347348); conditions: OV-SAHO viability, CellTiter-Glo luminescence, 72 h; series mostly up to 76 µM; note: nearly all actives have a fitted effect of over 55% in size
# Method in brief: as §2
# [13] = Panc-1005 Cancer Cell Toxicity qHTS against the NCATS CANVASS Library (AID 1347349); conditions: Panc-1005 viability, CellTiter-Glo luminescence, 72 h; series mostly up to 76 µM; note: nearly all actives have a fitted effect of over 60% in size
# Method in brief: as §2
# [14] = U-118MG Cancer Cell Toxicity qHTS against the NCATS CANVASS Library (AID 1347351); conditions: U-118MG viability, CellTiter-Glo luminescence, 72 h; series mostly up to 76 µM
# Method in brief: as §2
# [15] = UWB1.289-WTBRCA1 Cancer Cell Toxicity qHTS against the NCATS CANVASS Library (AID 1347354); conditions: UWB1.289-WTBRCA1 viability, CellTiter-Glo luminescence, 72 h; at 76 µM (top of the series)
# Method in brief: (§3)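 1000 cells/well, 4 h pre-incubation 37 °C/5% CO2; 11-pnt titration; 72 h; CellTiter-Glo 15 min RT, luminescence.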
# [16] = HEK-293 Cancer Cell Toxicity qHTS against the NCATS CANVASS Library (AID 1347355); conditions: HEK-293 viability, CellTiter-Glo luminescence, 72 h; series mostly up to 91.4 µM; note: nearly all actives have a fitted effect of over 65% in size
# Method in brief: as §3
# [17] = HPAF-II 24hr Apoptosis Induction qHTS against the NCATS CANVASS Library (AID 1347356); conditions: HPAF-II caspase-3/7 Caspase-Glo luminescence; series mostly up to 91.4 µM
# Method in brief: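 500 HPAF-II cells/well; compounds in 11-pnt qHTS; 24 h, 37 C/5% CO2; Caspase-Glo 3/7 added, 15 min RT dark; luminescence read. Doxorubicin control.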
# [18] = HEK293 18hr Apoptosis Induction qHTS against the NCATS CANVASS Library (AID 1347357); conditions: HEK293 caspase-3/7 Caspase-Glo luminescence; series mostly up to 91.4 µM
# Method in brief: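 Natural products applied to HEK293 for 18 hr; Caspase-Glo 3/7 readout.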
# [19] = HPAF-II 12hr Apoptosis Induction qHTS against the NCATS CANVASS Library (AID 1347358); conditions: HPAF-II caspase-3/7 Caspase-Glo luminescence; series mostly up to 91.4 µM
# Method in brief: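 Caspase-Glo 3/7 luminescence (DEVD substrate) reports caspase activity in HPAF-II cells after 12 h compound treatment at 37 degrees C. Compounds were tested in an 11-point series. Doxorubicin served as control.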
# [20] = HEK293 24hr Apoptosis Induction qHTS against the NCATS CANVASS Library (AID 1347359); conditions: HEK293 caspase-3/7 activation, Caspase-Glo luminescence; series mostly up to 91.4 µM
# Method in brief: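 HEK293 cells, 500 per well, exposed to an 11-point compound series for 24 hours at 37 degrees C. Caspase 3/7 activity read by Caspase-Glo luminescence (DEVD substrate) after 15 min at room temperature.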
structure (smiles),measurement,setting,value
CC(C)N(CCC(C(N)=O)(c1ccccc1)c1ccccn1)C(C)C (stereo not given),outcome,[1],inactive
same,outcome,[2],inactive
COc1ccc2c(c1OC)C(=O)O[C@H]2[C@@H]1c2cc3c(cc2CCN1C)OCO3,outcome,[2],inactive
CC(=O)OCC1=C(C(=O)O)N2C(=O)[C@@H](N)[C@H]2SC1,Potency,[3],24.8 µM (active)
same,Potency,[4],inactive
CN1C(=O)CCS(=O)(=O)C1c1ccc(Cl)cc1 (stereo not given),outcome,[2],inactive
C=CCN1C[C@H](C)N([C@H](c2ccc(C(=O)N(CC)CC)cc2)c2cccc(OC)c2)C[C@H]1C,"activity change, negative = inhibition",[1],6.42% [at 10.7 µM]
CC(NC(C)(C)C)C(=O)c1cccc(Cl)c1 (stereo not given),outcome,[1],inactive
same,outcome,[2],inactive
O=c1c(C2CC(c3ccc(-c4ccc(Br)cc4)cc3)Cc3ccccc32)c(O)sc2ccccc12 (stereo not given),Potency,[3],2.2 µM (active)
same,Potency,[5],11.2 µM (active)
same,Potency,[6],17.8 µM (active)
same,Potency,[7],inactive
same,outcome,[8],inactive
O=C(CCCN1CCC2(CC1)C(=O)NCN2c1ccccc1)c1ccc(F)cc1,outcome,[2],inactive
CCC1(c2ccc(N)cc2)CCC(=O)NC1=O (stereo not given),outcome,[2],inactive
NCCc1ccc(O)cc1,outcome,[1],inactive
same,outcome,[2],inactive
same,outcome,[9],inactive
same,outcome,[10],inactive
same,outcome,[11],inactive
same,outcome,[12],inactive
same,outcome,[13],inactive
same,outcome,[14],inactive
same,outcome,[15],inactive
same,outcome,[16],inactive
same,outcome,[17],inactive
same,outcome,[18],inactive
same,outcome,[19],inactive
same,outcome,[20],inactive
CC(C)(C)NCC(O)c1ccccc1Cl (stereo not given),outcome,[2],inactive
C=C(C)[C@H]1CN[C@H](C(=O)O)[C@H]1CC(=O)O,outcome,[2],inactive
C[C@]12CC[C@@H]3c4ccc(OC(=O)N(CCCl)CCCl)cc4CC[C@H]3[C@@H]1CC[C@@H]2OP(=O)(O)O,outcome,[1],inactive
O=c1[nH]oc2c1CCNC2,outcome,[2],inactive
O=C1OC(c2ccc(O)c(S(=O)(=O)O)c2)(c2ccc(O)c(S(=O)(=O)O)c2)c2c(Br)c(Br)c(Br)c(Br)c21,Potency,[3],2.51 µM (active)
same,Potency,[5],112 µM (active)
O=C(Nc1ccc(Br)cc1)c1cc(Br)cc(Br)c1O,Potency,[3],3.12 µM (active)
same,Potency,[5],inactive
same,Potency,[6],44.7 µM (active)
same,Potency,[7],23.4 µM (active)
same,outcome,[8],inactive
same,Potency,[4],8.29 µM (active)
O=C(O)CCCc1ccc(N(CCCl)CCCl)cc1,outcome,[2],inactive
C[C@]12CC[C@@H]3c4ccc(OC(=O)N(CCCl)CCCl)cc4CC[C@H]3[C@@H]1CC[C@@H]2O,Potency,[3],1.97 µM (active)
same,Potency,[6],39.8 µM (active)
same,Potency,[7],inactive
same,outcome,[8],inactive
O=P1(N(CCCl)CCCl)NCCCO1 (stereo not given),outcome,[2],inactive
CC(C)c1cccc(C(C)C)c1O,outcome,[2],inactive
Cc1ncsc1CCCl,outcome,[2],inactive
